Results taken from PubChem BioAssay.
The source made the active and inactive calls.

How the values were obtained:
Albumin (Bos taurus) = Albumin (Bos taurus) (UniProt P02769); assay: bovine serum albumin binders on microarray, profiling panel, artefact control for SMM control protein annotation, biochemical, small-molecule microarray, Alexa647 label, 635/667 nm fluorescence (AID 1118); details: BSA-A647 binding, fluorescence 635 nm, higher = more signal;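 also: score merges 667 nm emission intensity and signal-to-noise per printed compound spot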
[1] = small-molecule microarray binders of probe aXIP, primary screen, biochemical, NeuroSMM set, 635/667 nm fluorescence (AID 1119); details: higher = more signal, called active from +8 up or from −8 down;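 also: probe is the protein aXip251-270 applied at 1 µg/mL to compound-printed slides; binding of probe to printed compounds measured as 667 nm fluorescence plus signal to noise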
[2] = small-molecule binders of probe aNOTCH3, primary screen, biochemical, small-molecule microarray, 635/667 nm fluorescence (AID 1120); details: higher = more signal;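 also: probe is a biotin-tagged antibody raised against NOTCH3 rather than NOTCH3 protein; score merges spot fluorescence near 667 nm with spot signal to noise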
[3] = small-molecule binders of probe aNOTCH2, primary screen, biochemical, small-molecule microarray, 635/667 nm fluorescence (AID 1121); details: higher = more signal;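 also: score merges feature fluorescence read at 667 nm with its signal to noise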
[4] = target: Carbonic anhydrase 2 (Homo sapiens) (UniProt P00918); assay: CAII small-molecule binders, profiling panel, biochemical, small-molecule microarray, Alexa647-labelled CAII (AID 1122); details: CAII-A647 binding fluorescence, higher = more signal
[5] = COS7 lysate on small-molecule microarray, probe aHis, 635 nm (AID 1123); details: COS7 cell lysate, fluorescence, higher = more signal;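 also: z-score combines 667nm fluorescence intensity with signal-to-noise per printed compound spot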
[6] = compound binding in COS7 lysate, probe aLAP1, primary screen, cell lysate, small-molecule microarray (AID 1124); details: probe aLAP1, fluorescence, higher = more signal;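 also: lysate comes from COS7 cells expressing LAP1 and is applied at 0.3 µg/mL; score merges spot fluorescence near 667 nm with signal-to-noise over triplicate slides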
Sam68 (KHDRBS1) = assay: Sam68 small-molecule binders, primary screen, biochemical, small-molecule microarray, 635 nm fluorescence (AID 1125); details: small-molecule microarray binding, higher = more signal;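 also: score merges 667 nm channel intensity with signal to noise over triplicate slides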
[7] = system: Chordin-like protein 2 (CHRDL2); assay: CHRDL2 small-molecule binders, primary screen, biochemical, small-molecule microarray, 635 nm fluorescence (AID 1126); details: small-molecule microarray binding, fluorescence 635 nm; higher = more signal;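 also: printed compound slides probed with Chrdl2 protein at 4 µg/mL for 1 h at 4 C; score merges 667 nm emission intensity with signal to noise over three replicate slides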
[8] = target: Concanavalin-A (Canavalia ensiformis) (UniProt P02866); assay: ConA small-molecule binders, primary screen, artefact control for SMM control protein annotation, biochemical, small-molecule microarray, Alexa647 label, 635 nm (AID 1127); details: ConA-A647 binding fluorescence, higher = more signal;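 also: z combines 667 nm emission intensity with signal-to-noise across three replicate slides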
Concanavalin-A (Canavalia ensiformis), sequence (P02866 whole entry, looked up): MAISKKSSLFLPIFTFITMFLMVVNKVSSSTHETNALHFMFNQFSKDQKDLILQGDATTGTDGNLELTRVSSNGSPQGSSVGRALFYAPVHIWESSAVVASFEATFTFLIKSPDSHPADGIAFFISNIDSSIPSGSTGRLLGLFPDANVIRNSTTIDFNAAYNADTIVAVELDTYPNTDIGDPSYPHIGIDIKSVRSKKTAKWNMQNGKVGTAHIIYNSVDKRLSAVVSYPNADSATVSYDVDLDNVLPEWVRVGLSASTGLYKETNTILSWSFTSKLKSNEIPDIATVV

Albumin (Bos taurus), sequence (P02769 whole entry, looked up): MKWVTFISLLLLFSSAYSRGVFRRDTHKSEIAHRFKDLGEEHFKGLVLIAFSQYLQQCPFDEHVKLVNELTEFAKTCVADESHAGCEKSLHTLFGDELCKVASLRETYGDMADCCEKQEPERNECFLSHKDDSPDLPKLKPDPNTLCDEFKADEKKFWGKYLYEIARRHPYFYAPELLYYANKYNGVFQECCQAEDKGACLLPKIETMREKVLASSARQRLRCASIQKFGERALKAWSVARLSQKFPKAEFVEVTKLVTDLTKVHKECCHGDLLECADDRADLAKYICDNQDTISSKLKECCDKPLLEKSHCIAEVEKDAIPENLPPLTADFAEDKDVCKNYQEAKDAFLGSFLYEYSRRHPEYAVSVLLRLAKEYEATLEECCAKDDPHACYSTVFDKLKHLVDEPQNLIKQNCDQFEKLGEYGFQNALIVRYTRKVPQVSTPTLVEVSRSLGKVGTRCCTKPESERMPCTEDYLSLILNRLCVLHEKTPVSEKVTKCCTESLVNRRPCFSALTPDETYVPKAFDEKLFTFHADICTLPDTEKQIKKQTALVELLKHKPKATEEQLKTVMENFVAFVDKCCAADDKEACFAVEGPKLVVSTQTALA

| Compound | composite z-score (Albumin (Bos taurus)) | composite Z-score [1] | composite z-score [2] | composite z-score [3] | composite z-score [4] | composite z-score [5] | composite z-score [6] | composite z-score (Sam68 (KHDRBS1)) | composite z-score [7] | composite z-score [8] |
| --- | --- | --- | --- | --- | --- | --- | --- | --- | --- | --- |
| Cc1ccc(S[C@]2(C(=O)O)CC(=O)N(Cc3cc(C(F)(F)F)cc(C(F)(F)F)c3)[C@@H]2c2ccc(CO)cc2)cc1 | -1.78 | -0.483 (inactive) | -0.512 | -0.154 | 0.65 | 1.23 | 0.549 | -0.25 | -2.37 | -1.24 |
| C=CCC(OC(C)=O)[C@@H]1[C@@H](N(Cc2cc3ccccc3o2)C(=O)c2ccc(-c3ccccc3)cc2)c2cc(OCCCO)ccc2N1C(=O)c1ccc2ccccc2c1 (stereo not given in full) | 0.0005 | 0.142 (inactive) | -0.154 | -0.106 | -0.105 | 0.612 | 0.0944 | 0.095 | 0.0295 | -0.0066 |
| COC(=O)[C@@]1(Cc2ccc(F)cc2)[C@H]2c3cc(C(=O)N(C)C)n(Cc4cc(F)cc5c4OCOC5)c3C[C@H]2CN1C(=O)c1ccccc1 | 1.07 | -0.199 (inactive) | 0.24 | 0.105 | 0.376 | 2.97 | 0.271 | 1.33 | -0.535 | 1.04 |
| [N-]=[N+]=Nc1ccccc1C[C@]1(C(N)=O)N=C(c2ccc(OCCCO)cc2)O[C@H]1c1ccccc1N=[N+]=[N-] | 0.92 | -0.199 (inactive) | 0.231 | -0.0091 | 0.672 | 0.0754 | 0.193 | 1.31 | -0.321 | 1.12 |
| C=C(C)C1CCC(C(O)C2C=CC3C(=O)N(C)C(=O)C3N2N2CCCCC2)CC1 (stereo not given) | 0.735 | 0.172 (inactive) | 0.223 | 0.0598 | 0.514 | 2.03 | 0.386 | 1.29 | 1.24 | 1.12 |
| CN(C)C(=O)[C@]1(CCS(=O)(=O)c2ccccc2)N=C(c2ccc(OCCCO)cc2)O[C@@H]1c1ccccc1N=[N+]=[N-] | 0.963 | -0.0275 (inactive) | 0.545 | 0.111 | 0.689 | 2.93 | 0.108 | 1.29 | 0.555 | 1.16 |
| C[C@@H]1ON(c2ccc(C(=O)OC(C)(C)C)cc2)[C@H](c2ccc(O)cc2)[C@H]1C(=O)N1C(=O)OC[C@H]1Cc1ccccc1 | 0.31 | 0.522 (inactive) | 0.0836 | -0.0449 | 0.217 | 0.58 | 0.581 | 1.31 | 0.448 | 1.03 |
| COC(=O)[C@@]1(Cc2ccc(OC)cc2)[C@@H]2C(=CC(=O)[C@H]2CC(=O)C(=O)N(C)C)CN1C(=O)c1ccccc1 | 0.982 | -0.0238 (inactive) | 0.848 | 0.358 | 0.777 | 2.47 | 0.536 | 1.31 | -0.501 | 1.11 |
| C=C(CCCC)/C(=C/C[C@@H](OC(=O)c1ccncc1)c1ccccc1OCCO)c1cnc2ccccc2c1 | 0.459 | -0.869 (inactive) | 0.28 | -0.105 | 0.719 | 0.457 | 0.603 | 1.3 | 0.924 | 1.07 |
| CC(C)[Si](C#C[Si](C(C)C)(C(C)C)C(C)C)(O[C@H](C)c1cn([C@H](CO)Cc2ccccc2)nn1)C(C)C | 0.544 | -0.397 (inactive) | -0.0699 | -0.145 | 0.0728 | 0.713 | -0.268 | 0.193 | 0.498 | 1.03 |
| CC(c1ccccc1)C(O)C1C=CC2C(=O)N(c3ccccc3)C(=O)C2N1Nc1ccc([N+](=O)[O-])cc1 (stereo not given) | 0.903 | -0.122 (inactive) | 0.158 | -0.0211 | 0.526 | 2.95 | 0.0001 | 1.05 | -0.661 | 1.12 |
| CCOC(=O)C1=CC[C@@H](c2ccccc2C(F)(F)F)N(S(=O)(=O)c2ccc(C)cc2)[C@H]1c1ccc(C#N)cc1 | 0.733 | -0.554 (inactive) | 0.223 | -0.0211 | 0.675 | 0.791 | 1.25 | 0.892 | 0.475 | 1.11 |
| CC(C)[Si](C#CCCCC#N)(O[C@H](c1ccccc1)c1cn([C@H](CO)Cc2ccccc2)nn1)C(C)C | 0.992 | 0.727 (inactive) | -0.15 | -0.161 | 0.456 | 0.605 | 0.936 | 1.11 | -0.006 | 1.16 |
| COCCOC(=O)N1C(=O)[C@@]2(c3cc(C#CC4(O)CCCCCC4)ccc31)[C@H](c1ccc(O)cc1)N1[C@H](c3ccccc3)[C@H](c3ccccc3)OC(=O)[C@H]1[C@@H]2C(=O)NC[C@H](O)c1ccccc1 | 0.179 | 0.534 (inactive) | -0.0133 | 0.0296 | 0.522 | 2.46 | 1.46 | 1.3 | 0.97 | 1.02 |
| COc1ccc([Si](C)(C)[C@@H]2[C@@H](CC(=O)N(CCO)Cc3ccccc3)O[C@]3(C(=O)N(Cc4cccc(N5C(=O)c6cccc7cccc5c67)c4)c4ccccc43)[C@H]2C)cc1 | -0.0059 | 0.363 (inactive) | -0.124 | -0.203 | -0.199 | 0.135 | 0.0553 | 0.0019 | 0.432 | 1.04 |
| CCCNC(=O)[C@@]1(c2ccc([N+](=O)[O-])cc2)CC(=O)N(C2CCCCC2)[C@@H]1c1ccc(CO)cc1 | 0.0308 | 0.173 (inactive) | 0.135 | -0.0406 | 0.66 | 2.01 | 0.999 | 1.25 | 0.19 | 0.95 |
| COCCOC(=O)N1C(=O)[C@@]2(c3cc(C#CC4=CCCCC4)ccc31)[C@H](c1ccc(OCCO)cc1)N1[C@H](c3ccccc3)[C@H](c3ccccc3)OC(=O)[C@H]1[C@@H]2C(=O)NC[C@H](O)c1ccccc1 | -0.298 | 0.193 (inactive) | 0.164 | 0.0629 | 0.326 | 1.22 | 0.875 | 1.31 | 1.41 | 1.12 |
| COCCOC(=O)N1C(=O)[C@@]2(c3cc(C#CC4=CCCCC4)ccc31)[C@H](C(N)=O)[C@H]1C(=O)O[C@H](c3ccccc3)[C@H](c3ccccc3)N1[C@@H]2c1ccccc1OCCO | -0.24 | -0.0254 (inactive) | -0.0057 | -0.114 | 0.652 | 1.59 | 0.806 | 1.31 | 0.588 | 1.11 |
| CN(C)C(=O)[C@@]1(Cc2ccccc2CN=[N+]=[N-])N=C(c2ccc(OCCCO)cc2)O[C@H]1c1ccccc1CN=[N+]=[N-] | 0.936 | 0.608 (inactive) | 0.602 | 0.202 | 0.703 | 2.79 | 0.15 | 0.873 | -0.103 | 1.07 |
| CCOC(=O)c1ccc(NC(=O)O[C@H]2[C@H](OC(=O)Nc3ccc4c(c3)OCO4)[C@H](OC(=O)Nc3ccc4c(c3)OCO4)[C@@H](OC)O[C@@H]2CO)cc1 | 0.0541 | 1.52 (inactive) | 0.411 | 0.077 | 0.49 | 1.52 | 0.551 | 1.3 | 0.393 | 1.18 |
| COCCOC(=O)N1C(=O)[C@@]2(c3cc(C#CCC(C(=O)OC)C(=O)OC)ccc31)[C@H](C(=O)N1CCc3cc(OC)c(OC)cc3C1)[C@H]1C(=O)O[C@H](c3ccccc3)[C@H](c3ccccc3)N1[C@@H]2c1ccc(OCCO)cc1 | -0.525 | 0.654 (inactive) | 0.15 | -0.0357 | 0.357 | 1.2 | 0.519 | 1.29 | 0.837 | 1.11 |
| COC(=O)[C@@]1(Cc2ccc(OC)cc2)[C@H]2c3cc(C(=O)N(C)C)n(Cc4ccc(Cl)c(C(F)(F)F)c4)c3C[C@H]2CN1C(=O)c1ccccc1 | 0.962 | 0.579 (inactive) | 0.406 | 0.29 | 0.377 | 2.65 | 0.0516 | 1.26 | -0.763 | 0.952 |
| COCCOC(=O)N1C(=O)[C@@]2(c3cc(C#CC4=CCCCC4)ccc31)[C@H](c1ccc(OCCO)cc1)N1[C@H](c3ccccc3)[C@H](c3ccccc3)OC(=O)[C@H]1[C@@H]2C(=O)N1CCN(c2ncccn2)CC1 | 0.737 | -0.648 (inactive) | 0.0596 | -0.158 | 0.425 | 0.477 | 0.677 | 1.31 | 0.48 | 0.713 |
| O=C(N1CCCCC1)[C@@]1(CCS(=O)(=O)c2ccccc2)COC(c2ccc(OCCCO)cc2)=N1 | 0.107 | 0.674 (inactive) | 0.289 | 0.207 | 0.582 | 2.66 | 0.729 | 1.31 | 0.225 | 1.1 |
| CN(C)CCCNC(=O)[C@@H]1c2ccccc2C(=O)N(Cc2ccccc2Cl)[C@H]1c1ccc(CO)cc1 | 0.301 | 0.247 (inactive) | -0.236 | -0.0993 | 0.73 | 1.17 | 0.982 | 0.671 | -0.349 | -0.284 |
| O=c1n(-c2ccccc2)c(=O)n2n1CC(COc1ccccc1)=C([C@H](O)CCc1ccccc1)[C@@H]2CO | -0.341 | 0.11 (inactive) | -0.187 | -0.0895 | -0.241 | 0.277 | -0.408 | -0.0362 | 0.315 | -0.352 |
| [N-]=[N+]=NCc1ccccc1C[C@@]1(C(=O)NCc2ccccc2)N=C(c2ccc(OCCCO)cc2)O[C@@H]1c1ccccc1N=[N+]=[N-] | 0.428 | -0.126 (inactive) | -0.102 | -0.0527 | 0.301 | -0.0255 | 0.472 | 1.06 | -1.06 | 0.725 |
| CN1C(=O)C2C=CC(C(O)c3ccc(F)cc3)N(Nc3ccccc3)C2C1=O (stereo not given) | 0.884 | 0.21 (inactive) | 0.0562 | -0.14 | 0.721 | 1.64 | -0.481 | 0.57 | -0.623 | 0.808 |
